ALOX12 inh = inhibitors of human 12S-lipoxygenase ALOX12 | P18054 | purified 12hLO, xylenol orange hydroperoxide absorbance | Potency, µM (top dose mostly 108 µM), for inactives: top-dose activity change, negative = inhibition, actives largely listed as inhibitors | 1.1% of 580,000 active | AID 1671190; further: on the % scale 0 is the no-effect control and ±100 the full control effect
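Hydroperoxide product was detected by ferrous iron/xylenol orange as the 573 to 405 nm absorbance ratio. Arachidonic acid at 40 uM (final) was turned over for 30 min at room temperature by 150 nM human 12hLO, pH 7.0 Hepes buffer, after 15 min compound preincubation.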
EPAC2 antag = EPAC2 (human) antagonism | EPAC2 GEF exchange of Rap1B-BODIPY-GDP, fluorescence | Potency, µM (titrated, usually from 114 µM), without a hit: at the top dose activity, negative = inhibition, most hits filed as inhibitors | 0.18% of 360,000 active; further: on the % scale 0 is the no-effect control and ±100 the full control effect; nearly all actives have a fitted effect of over 45% in size
USP1 inh = blocks the human USP1/UAF1 deubiquitinase complex; O94782; recombinant USP1/UAF1, Ub-Rhodamine cleavage fluorescence; Potency, µM (top dose mostly 57.1 µM), without a hit: top-dose activity change, negative = inhibition, usual class: inhibitors; 0.23% of 390,000 active; AID 743255; further: on the % scale 0 is the no-effect control and ±100 the full control effect; nearly all actives have a fitted effect of over 60% in size
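Step one: compound is pinned into 1nM USP1/UAF1 in HEPES pH 7.8 buffer with TCEP. Step two: 15 min room-temperature incubation. Step three: Ub-Rho (150nM final) starts cleavage, tracked by fluorescence over six one-minute reads.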
EPAC1 agonist = activates human EPAC1 exchange factor; EPAC1 agonist qHTS, biochemical assay; response scale: 100% = response to 6.5 mM cAMP; O95398; 0.073% of 360,000 active; Potency, µM (doses to about 154 µM), for the others: at the highest dose activation, hits mostly activators; further: nearly all actives have a fitted effect of over 60% in size
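Normalized to 6.5 mM cAMP, activity reflects EPAC1-catalysed release of BODIPY-GDP from Rap1B, followed kinetically over 30 min at 480 nm excitation, 540 nm emission. Reaction contained 100 nM EPAC1, 250 nM Rap1B-BODIPY-GDP, 50 uM GDP.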
EPAC2 agonist = activates human EPAC2 exchange factor | Potency, µM (highest dose often 154 µM), for the others: at the top dose activation, actives largely listed as activators | 0.079% of 360,000 active | EPAC2 activation, biochemical qHTS; response scale: 100% = 6.5 mM cAMP response; further: nearly all actives have a fitted effect of over 50% in size
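Exchange assay: 100 nM EPAC2 with 250 nM Rap1B-BODIPY-GDP and 50 uM GDP. Fluorescence (ex 480/em 540 nm) read every 5 min for 30 min at room temperature. Data normalized to 6.5 mM cAMP as agonist control.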
EPAC1 antagonist = antagonists of human EPAC1; EPAC1 GEF assay, Rap1b-BODIPY-GDP exchange fluorescence; AID 720709; 0.14% of 360,000 active; Potency, µM (top dose mostly 115 µM), for the others: at the highest dose activity change, negative = inhibition, hits mostly inhibitors;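 further: plate controls were vehicle for no effect and positive control for full effect; nearly all actives have a fitted effect of over 50% in size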
The depositor's hits bear a star; ? = inconclusive; . = no result shown; ! = a repeat was not active; [ ] = another dose, or the depositor's remark. Sampled rows, rich in hits. Any-hit rate of the full collection: about 1.3%. The call rests on the fitted dose curve; in most records, active means well fitted curve in the direction sought with a large enough effect; inconclusive means small, poorly fitted or top-dose-only effect, or another doubt; inactive means no such curve, though single readings can be large; an effect the other way counts as inactive or inconclusive. Potency means the concentration at half of the fitted maximal effect.

SMILES	ALOX12 inh	EPAC2 antag	USP1 inh	EPAC1 agonist	EPAC2 agonist	EPAC1 antagonist
O=C(NCC(c1ccco1)N1CCc2ccccc2C1)c1ccc(Cl)cc1 (centres undefined)	14.1µM*	-2.7%	-19.6%	10.9%	7.9%	-6.6%
CCOC(=O)C1=C(C)OC(N)=C(C#N)C1c1ccc(C(F)(F)F)cc1 (centres undefined)	15.8µM*	.	.	.	.	.
Clc1ccc(-c2ccn[nH]2)cc1	?	-17.8%	-13.3%	14.7%	1.5%	3.7%
CCOc1ccc(CNCCCSc2ncccn2)cc1	1.9%	8.8%	-18.7%	-10.7%	4.9%	9.8%
COc1cccc(N=Cc2c(O)n(-c3cccc(C)n3)c(=O)c3ccccc23)c1	?	-2.5%	-16.1%	10.1%	8.7%	-11.8%
CC(C)Oc1ccc(OCCn2c(=S)[nH]c3c(N)ncnc32)cc1	44.7µM*	3.5%	-18.6%	-7.3%	2.4%	-7.5%
O=C(Nc1ccc(Oc2ccccc2)cc1)C(Cc1ccccc1)n1cnnn1 (centres undefined)	-9.1%	.	.	.	.	.
S=C(NCc1ccco1)N/N=C/c1ccc(Cl)cc1	44.7µM*	-5.8%	-3.7%	9.6%	-1.7%	-10.9%
Cc1[nH]c(C)c(C(=O)/C=C/c2ccc([N+](=O)[O-])cc2)c1C	31.6µM*	-1.0%	-18.5%	1.6%	-8.4%	-3.9%
CC1OC(Nc2ccc(N=Nc3ccccc3)cc2)C(O)C(O)C1O (centres undefined)	-5.1%	4.0%	-10.7%	-6.4%	-1.9%	-23.4%
C=CCc1cc(OC)ccc1OCC(O)CN1CCN(c2ccc(OC)cc2)CC1 (centres undefined)	35.5µM*!	-6.3%	1.8%	3.7%	-11.2%	-7.9%
O=C(C1=C(O)C(=O)N(CC2CCCO2)C1c1ccc(Cl)cc1Cl)c1ccco1 (centres undefined)	39.8µM*	1.3%	?	-3.3%	9.3%	-13.1%
CCCCCCCCSCCCCCCCO	-28.9%	.	.	.	.	.
Cc1ccc(O)c(C(=O)c2cc(C#N)c(=O)n(-c3nccs3)c2)c1	?	177.8%	17.8µM*	39.8µM*	112µM*	58.4%
COc1cc2c(cc1OC)-c1cc(NCc3ccccn3)nc(=O)n1CC2	7.94µM*	-1.0%	-4.5%	0.6%	-9.7%	?
CC1CCc2sc(C(=O)N/N=C/c3ccc(O)cc3)cc2C1 (centres undefined)	28.2µM*	8.8%	-21.9%	-8.5%	6.2%	-0.1%
Cc1ccc2nc(C)cc(C(=O)OC(C)C(=O)NCC(C)C)c2c1 (centres undefined)	0.7%	.	.	.	.	.
O=C1c2cccc3cc([N+](=O)[O-])cc(c23)C(=O)N1/N=C/c1ccc(O)cc1O	-19.9%	-2.2%	-14.1%	4.7%	-0.1%	79.4µM*
O=C(O)c1ccccc1NS(=O)(=O)c1ccc(N/N=C/c2cccc(O)c2O)c([N+](=O)[O-])c1	39.8µM*	-25.8%	-24.2%	-12.2%	-5.8%	25.1µM*
O=C(/C=C/c1ccco1)NC(=S)Nc1cccc([N+](=O)[O-])c1	39.8µM*	-5.1%	-0.2%	6.3%	4.2%	?
CC1CN(CCOc2ccc(C#N)cc2)CCO1 (centres undefined)	-24.8%	.	.	.	.	.
Cc1cccc(OCC(=O)NCCc2nc3ccccc3[nH]2)c1C	8.8%	.	-1.7%	.	.	.
O=C(Nc1ccccc1)c1nnsc1S(=O)c1ccc(Cl)cc1 (centres undefined)	14.1µM*	-4.6%	-17.9%	-3.0%	-10.3%	-10.2%
Cc1ccnc(N/C=C(/Cl)C(=O)C(F)(F)F)c1	39.8µM*	.	.	.	.	.
O=C(Cc1cccc2ccccc12)Nc1cc(Cl)ccc1C(=O)O	17.8µM*!	-23.8%	-19.2%	-3.1%	-2.8%	?
SMILES	ALOX12 inh	EPAC2 antag	USP1 inh	EPAC1 agonist	EPAC2 agonist	EPAC1 antagonist
COC(=O)[C@H](CC(C)C)N1Cc2cc(OC)cc(OC)c2-c2ccccc2S1(=O)=O	25.1µM*	-15.2%	-28.2%	0.2%	-3.3%	-11.4%
O=C(Nc1ccc(F)cc1)C1C(c2ccccc2)C1(Cl)Cl (centres undefined)	7.08µM*	-19.7%	-11.4%	6.4%	13.0%	?
CCOC(=O)CSc1ccc2nnc(-c3cccnc3)n2n1	31.6µM*	-13.4%	-7.7%	-3.8%	3.4%	-3.9%
CC(=O)Nc1ccc(-c2csc(Nc3ccc(Br)cc3)n2)cc1	-22.9%	.	.	.	.	.
CC(C)(C)c1ccc(-c2cc(C[C@H]3CNCC[C@H]3CC(=O)O)no2)cc1	19.6%[176 µM]	.	.	.	.	.
Cc1cccc(C)c1NC(=S)NC(=O)c1cccc(Cl)c1	31.6µM*	-9.7%	.	-5.8%	2.7%	0.8%

From PubChem BioAssay
